Epigenetic mod: epigenetic modulators derepressing GFP locus in mouse cells. mouse C127i GFP locus derepression, cytometry, 30 h. Potency, µM (titrated, usually from 46.1 µM), without a hit: at the highest dose GFP derepression (activation). 68,000 compounds, 0.09% hits. AID 597; note: % of control where 0% means no effect
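Derepression screen: silenced CMV-GFP reporter in murine C127i cells, 30 h compound incubation at 37 C, washed cells imaged by laser-scanning cytometer to enumerate GFP-expressing objects of 20 to 120 um.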
CRE-bla Fsk: modulators of forskolin-stimulated CRE signaling in CHO cells; Potency, µM (highest dose often 38.2 µM), for the others: at the top dose activity change, negative = inhibition, most hits filed as activators; AID 662; CHO CRE-bla reporter (cAMP response element driving beta-lactamase), forskolin EC10, beta-lactamase ratio; 71,000 compounds, 2.5% hits; active = well fitted activation curve with a large enough effect in the signal ratio, with a control signal flat, not every such curve was filed as active; inconclusive = small, poorly fitted or top-dose-only effect, or effect the other way, or a change in a side signal; the % refers to the signal ratio; note: potency is the fitted concentration of half-maximal effect; % of control where 0% means no effect
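Using CellSensor CRE-bla CHO cells in Opti-MEM with 0.5% dialyzed FBS, compounds were titrated with EC10 NKH 477 for 3 h at 37 °C. CCF4 ratio (460/530 nm) gave %Activity; AC50 derived.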
ERK AVP inh: blocks ERK signaling stimulated by vasopressin; HEK293-V1b, vasopressin-stimulated pERK AlphaScreen; Potency, µM (highest dose often 57.5 µM), inactives show top-dose activity, negative = inhibition, usual class: inhibitors; 72,000 compounds, 0.99% hits; note: potency is the fitted concentration of half-maximal effect; % is set by controls: 0 for no effect and ±100 for the full control effect; nearly all actives have a fitted effect of over 55% in size
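Overnight-seeded V1b-HEK293 cells in 1% FBS got compound, then vasopressin (25 nM final, 5 min, 37C), then lysis buffer. AlphaScreen detection of phospho-ERK; activity normalized to basal and full-stimulation controls.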
IkB sig inh: inhibitors of IkB signaling in ABC-DLBCL cells | ABC-DLBCL IkBa-CBG/CBR dual luciferase ratio, 4 h; response scale: scaled: untreated 0%, proteasome inhibitor 100% | Potency, µM (series often up to 57.1 µM), for the others: top-dose IkBa stabilization activation | 110,000 compounds, 0.04% hits | AID 445; active = well fitted curve in the direction sought with a large enough effect in the signal ratio, not every such curve was filed as active; inconclusive = small, poorly fitted or top-dose-only effect, or a change in a side signal; the % refers to the signal ratio;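 note: potency is the fitted concentration of half-maximal effect; the direction sought is a rising ratio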
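In this assay, an IκBα–CBG68 fusion accumulates when IKK-driven degradation is blocked; native CBR normalizes for cell number. OCI-Ly3 cells were treated 4 h with compound and doxycycline, then green and red light read after Chroma-Glo addition.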
HBB splicing: alters splicing of the hemoglobin beta chain | HBB splicing reporter cell assay, activation; EGFP reporter with mutant IVS2-654 intron; response scale: normalised to 500 nM splice-correcting PNA | Potency, µM (doses to about 46.1 µM), for inactives: top-dose activation, usual class: activators | AID 925 | 65,000 compounds, 0.06% hits; note: potency is the fitted concentration of half-maximal effect; 0% is about no effect
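HeLa cells stably expressing EGFP interrupted by mutant beta-globin intron 2 (IVS2-654), 500/well in 2% FCS. Treated with compound for 2 days at 37C. Splicing correction scored as total well GFP intensity (488 nm excitation, 500-520 nm emission); 500 nM antisense PNA served as control.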
* = called active by the depositor; [ ] = dose if it differs, or a comment. The sample as a whole holds a higher share of hits than the screen did. Unless noted, calls come from the whole dose curve; as a rule, active = well fitted curve in the direction sought with a large enough effect; inconclusive = small, poorly fitted or top-dose-only effect, or another doubt; inactive = no such curve, though single readings can be large; an effect the other way counts as inactive or inconclusive.

For CCC(C)Nc1nc2c(c(=O)[nH]c(=O)n2C)n1Cc1ccc(F)cc1 (configuration not stated) the results were IkB sig inh 3.1%.
`O=S(=O)(c1ccc(SCCO)nc1)N1CCCC1` gave Epigenetic mod 1.3%, CRE-bla Fsk -13.3%, ERK AVP inh -15.0%, IkB sig inh -1.1% and HBB splicing -1.7%.
`CCCN(CCC)C(=O)CSc1nc2n[nH]c(C)c2c(=N)n1-c1ccc(OCC)cc1` gave Epigenetic mod -1.2%, CRE-bla Fsk 2.51µM*, ERK AVP inh inconclusive, IkB sig inh inconclusive and HBB splicing 0.7%.
Screening Cc1nc2cnc(N(C)C)nc2n(C)c1=O returned Epigenetic mod 0.0%[9.22 µM], CRE-bla Fsk inconclusive, ERK AVP inh 15.8µM*, IkB sig inh 0.1%[11.4 µM] and HBB splicing -0.8%.
COc1cccc(-c2nn(C)c3sc(C(=O)NCc4ccc5c(c4)OCO5)cc23)c1 was read as Epigenetic mod -1.1%, CRE-bla Fsk 2.51µM*, ERK AVP inh -14.0%, IkB sig inh inconclusive and HBB splicing -0.2%.
Screening CCC(=O)Nc1nn(C)c2nc3c(C)cccc3cc12 returned Epigenetic mod -2.0%, CRE-bla Fsk 10µM*, ERK AVP inh 26.4%, IkB sig inh -2.2% and HBB splicing 6.9%[1.84 µM].
Screening CCCC(=O)Nc1nn(C)c2nc3cc(C)ccc3cc12 returned Epigenetic mod 2.2%, CRE-bla Fsk inconclusive, ERK AVP inh 14.9%, IkB sig inh -0.7% and HBB splicing 3.1%[0.369 µM].
N#CCSc1nc2c(cc1C#N)CCCC2 was read as Epigenetic mod 4.5%, CRE-bla Fsk 12.6µM*, ERK AVP inh -18.2%, IkB sig inh -0.9% and HBB splicing -0.2%[57.5 µM].
For COc1cc2cc(C(=O)O)n(C)c2c(OC)c1OC the results were Epigenetic mod -2.2%, CRE-bla Fsk 0.2%, ERK AVP inh -1.9%, IkB sig inh 1.5% and HBB splicing 0.9%.
`COC(=O)c1ccc(OCC2c3cc(OC)c(OC)cc3CCN2C(=O)Cc2ccc(OC)c(OC)c2)cc1` (configuration not stated) gave IkB sig inh -2.9%.
For COc1ccc(CNC(=O)Cn2c(SCC(=O)Nc3ccc(C)c(C)c3)nc3ccccc32)cc1 the results were IkB sig inh -0.1%.
Screening COCCn1c(=O)c(-c2ccc(F)cc2)nc2cnc(Nc3cccc(OC)c3)nc21 returned Epigenetic mod 2.7%[9.22 µM], CRE-bla Fsk inconclusive, ERK AVP inh 6.7%, IkB sig inh -2.7%[11.4 µM] and HBB splicing 20µM*.
`Cc1nc(NCCNC(=O)c2ccco2)c2c(C)c(C)sc2n1` gave Epigenetic mod -1.2%, CRE-bla Fsk 5.01µM*, ERK AVP inh inconclusive, IkB sig inh -0.7% and HBB splicing -8.4%.
CCOc1ccc(NC(=O)Cn2nnc(C(=O)NCCc3ccccc3)c2N)cc1 was read as IkB sig inh -0.8%.
For CC1(C)CC[C@]2(C(=O)O)CC[C@]3(C)C(=CC[C@@H]4[C@@]5(C)CC[C@H](O)C(C)(C)[C@@H]5CC[C@@]43C)[C@@H]2C1 the results were Epigenetic mod -4.6%[9.22 µM], CRE-bla Fsk inconclusive and IkB sig inh -0.8%[11.4 µM].
Screening COC(=O)c1cc(-c2ccc(OC)c(OC)c2)on1 returned Epigenetic mod 0.2%, CRE-bla Fsk inconclusive, ERK AVP inh 7.94µM* and IkB sig inh -0.5%.
`CN(C)c1ccc(/C(=N\O)C(F)(F)F)cc1` gave Epigenetic mod 1.9%, CRE-bla Fsk inconclusive, ERK AVP inh -3.9%, IkB sig inh -0.2% and HBB splicing -2.9%[0.0738 µM].
Screening Cc1c(C(=O)OCC(C)C)[nH]c2c1C(=O)CC(c1ccco1)C2 (configuration not stated) returned Epigenetic mod -3.4%, CRE-bla Fsk 1.58µM*, ERK AVP inh inconclusive, IkB sig inh inconclusive and HBB splicing -1.6%.
`O=C(CN1C(=O)CCSc2ccc(S(=O)(=O)N3CCCC3)cc21)Nc1cccc(F)c1` gave IkB sig inh 2.0%.
Screening COCCNC(=O)c1cc(-c2ccc(OC)c(OC)c2)on1 returned Epigenetic mod 0.0%, CRE-bla Fsk 22.6%, ERK AVP inh -0.2%, IkB sig inh 4.3% and HBB splicing 1.2%.
For CCNc1ncc2nc(-c3cccc(C#N)c3)c(=O)n(C)c2n1 the results were Epigenetic mod -0.5%[9.22 µM], CRE-bla Fsk 2µM*, ERK AVP inh -9.7%, IkB sig inh -4.7%[11.4 µM] and HBB splicing 2.5%.
`CC(C)[C@@H](CC(=O)N[C@@H]1CCCC[C@H]1C(=O)N[C@H](CC(=O)N[C@@H](CCC(=O)O)CC(=O)O)Cc1ccccc1)NC(=O)C[C@H](CO)NC(=O)[C@@H]1CCCC[C@H]1N` gave CRE-bla Fsk inconclusive, IkB sig inh 0.8% and HBB splicing 0.8%.
Screening CCOC(=O)C1=C(C)NC(=O)N[C@@H]1c1coc2cc(C)cc(C)c2c1=O returned Epigenetic mod 3.9%[9.22 µM], CRE-bla Fsk inconclusive, ERK AVP inh -5.3%[11.5 µM], IkB sig inh 2.8%[11.4 µM] and HBB splicing 0.7%[9.22 µM].
O=c1c2ccccc2nc(SCc2cn3ccsc3n2)n1-c1ccc(F)cc1 was read as Epigenetic mod 1.1%, CRE-bla Fsk 3.98µM*, ERK AVP inh inconclusive, IkB sig inh 0.6% and HBB splicing 2.1%.
Screening Cc1ccc(OCCN2CCN(C(=O)CCC(=O)Nc3nnc(C)s3)CC2)cc1 returned Epigenetic mod 5.4%, CRE-bla Fsk 7.94µM*, ERK AVP inh -11.2%, IkB sig inh 0.6% and HBB splicing -1.9%.
c1ccc(-c2nc(-n3ccnc3)nc(-n3ccnc3)n2)cc1 was read as Epigenetic mod -1.7%, CRE-bla Fsk 1.26µM*, ERK AVP inh 16.0%, IkB sig inh inconclusive and HBB splicing -0.3%.
`Cn1c(=O)c2cc(C(=O)NCCCN3CCN(c4ccc(F)cc4)CC3)sc2c2ccccc21` gave IkB sig inh -3.6%.
Screening CCc1cccc(C)c1NC(=O)NC1COc2ccccc2C1 (configuration not stated) returned IkB sig inh 0.8%.
Screening CCCCOc1ccc(-c2nonc2NC(=O)c2ccco2)cc1 returned IkB sig inh 3.1%.
CN1CCN(CCCBr)CC1 was read as Epigenetic mod 2.2%[9.22 µM], CRE-bla Fsk -11.2%[7.6 µM], ERK AVP inh 4.4%[11.5 µM], IkB sig inh 0.4%[11.4 µM] and HBB splicing 2.5%[9.22 µM].
`COc1ccc(C2=NOC(C(=O)Nc3cc(Br)ccc3O)C2)cc1OC` (configuration not stated) gave Epigenetic mod 0.3%, CRE-bla Fsk 15.8µM*, ERK AVP inh 10µM*, IkB sig inh inconclusive and HBB splicing 3.1%.
For CN(C)c1ccc(C(=C2C=CC(=[N+](C)C)C=C2)c2ccccc2)cc1 the results were Epigenetic mod -3.4%[9.22 µM], CRE-bla Fsk inconclusive, ERK AVP inh 12.6µM*, IkB sig inh inconclusive and HBB splicing 1.7%[9.22 µM].

Screens deposited in PubChem BioAssay by National Center for Advancing Translational Sciences (NCATS).
